DT40 TDP1 no CPT = qHTS for Inhibitors of human tyrosyl-DNA phosphodiesterase 1 (TDP1): qHTS in cells in absence of CPT; 420,000 compounds, 15% hits; Potency, µM (titrated, usually from 46.2 µM), hits mostly inhibitors; DT40 Tdp1-/- hTDP1 cells, no CPT, ATP luminescence, 48 h; further: nearly all actives have a fitted effect of over 55% in size
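No-CPT arm: Tdp1-/-;hTDP1 DT40 cells (400/well) plus compounds, incubated ≥48 hr at 37 °C. Readout CellTiter-Glo luminescence.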
HT1080 IDH1KD tx = HT-1080 IDH1 knockdown cell toxicity (counter line); HT-1080 IDH1 knockdown viability, ATP luminescence, 48 h; Potency, µM (doses to about 46.1 µM), actives largely listed as cytotoxic; 360,000 compounds, 2% hits
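Cytotoxicity counter-line: IDH1KD HT-1080, 48 h, CellTiter-Glo. Curves classed by r2, magnitude and activity.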
TDP1 cell CPT = growth inhibition of DT40 Tdp1-/-;hTDP1 cells with camptothecin (screen for TDP1 inhibitors). chicken DT40 Tdp1-/-;hTDP1 cells + 20 nM CPT, ATP luminescence, 48 h. Potency, µM (doses to about 46.2 µM), usual class: inhibitors. 420,000 compounds, 12% hits. AID 686979; further: nearly all actives have a fitted effect of over 55% in size
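Chicken DT40 Tdp1-/- cells stably complemented with human TDP1 were seeded at 400 cells/well in medium containing 20 nM camptothecin, exposed to pin-transferred compounds, and grown at 37 °C for at least 48 hr. Viability was read as ATP luminescence.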
HT1080NT lethal = kills 2HG-producing HT-1080-NT fibrosarcoma cells | Potency, µM (series often up to 46.1 µM), actives largely listed as cytotoxic | 360,000 compounds, 1.6% hits | HT-1080-NT fibrosarcoma viability, CellTiter-Glo ATP luminescence, 48 h;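 further: NT is the 2HG producing partner of a matched IDH1 knockdown line; nearly all actives have a fitted effect of over 55% in size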
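HT-1080-NT; 750 cells/well; 5% FBS RPMI; 48 h compound, 37 degrees C; CellTiter-Glo luminescence; curve fitting and curve-class assignment.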
IL1B secr inh = inhibitors of inflammasome signaling (IL-1 beta secretion) | THP-1 LPS/ATP IL-1B secretion, AlphaLISA, 16 h; hits give low values | activity change, % at 57.5 µM | 360,000 compounds, 4.7% hits | AID 743279; in the data active means activity change below about -50%; inconclusive means mostly about -30% to -49%
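THP-1 cells pretreated 1 hr with compounds (up to 57.5 uM final), then stimulated with LPS (250 ng/mL final) plus ATP (1.25 mM final); secreted IL-1B measured by AlphaLISA after 16 hr, decreased signal indicating inhibition.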
Hits are given with their value; n = inactive; u = inconclusive; x = no result given; [ ] = another dose, or the depositor's remark. Rows were chosen to be rich in hits. Some 19% of all compounds tested hit in one or more screens of this group. Unless noted, the call rests on the fitted dose curve; in most records, active means well fitted curve in the direction sought with a large enough effect; inconclusive means small, poorly fitted or top-dose-only effect, or another doubt; inactive means no such curve, though single readings can be large; an effect the other way counts as inactive or inconclusive.

SMILES | DT40 TDP1 no CPT | HT1080 IDH1KD tx | TDP1 cell CPT | HT1080NT lethal | IL1B secr inh
Cn1c(=O)oc2cc(S(=O)(=O)NCc3ccncc3)ccc21 | 8.2µM | n | 8.2µM | n | n
CC1CCN(S(=O)(=O)c2ccc3c(c2)oc(=O)n3CC(=O)NCc2ccc(F)cc2)CC1 | 8.2µM | x | 12µM | x | x
N#CC(C#N)=Cc1cnc(N2CCN(c3ccccc3)CC2)s1 | n | n | n | n | n
Cc1cc(NC(c2cccnc2)c2ccc3cccnc3c2O)no1 (configuration not stated) | 3.7µM | u | 3.3µM | u | n
O=[N+]([O-])c1cccc(/C=N/Nc2nc(N3CCOCC3)nc(N3CCOCC3)n2)c1 | u | n | n | n | n
CC(C)(C)[C@H]1COC(=O)[C@H](NC(=O)OCC2c3ccccc3-c3ccccc32)C/C=C\C[C@@H](CC(=O)N(CCO)Cc2ccccc2)C(=O)N1 | 23.1µM | n | 9.2µM | u | n
CCn1c(SCc2nc3ccccc3s2)nc2cc(S(=O)(=O)N3CCOCC3)ccc21 | u | n | 29µM | n | n
COc1ccc(C(O)c2nc(-c3cccc4cccnc34)cs2)cc1 (configuration not stated) | n | n | n | n | n
CS(=O)(=O)c1ccc(C(=O)N(CCc2ccccc2)Cc2ccccc2)cc1 | n | n | n | n | n
CC(=O)NC(c1ccccc1)c1nc(-c2cccc(F)c2)cs1 (configuration not stated) | u | n | u | n | n
CC(C)Oc1ccc(F)cc1-c1cc(C(=O)NCc2ccc(C(F)(F)F)cc2)[nH]n1 | u | u | 16µM | u | u
Cc1ncc2c(c1CNC(=O)c1cncs1)CCN(C(=O)c1ccsc1)C2 | n | x | n | x | x
O=C(/C=C/c1ccc(Cl)cc1)N1CCN(c2ccccn2)CC1 | u | n | n | n | n
COC(=O)c1ccccc1NC(=O)c1ccc2c(c1)CCN2S(=O)(=O)c1ccc(C)cc1 | u | x | n | x | x
O=C1CCCC2=C1C(c1cccs1)Nc1ccc3ncccc3c12 (configuration not stated) | u | u | 16µM | u | n
c1ccc(CNc2ncnc3sc4c(c23)CCC4)nc1 | 15µM | n | u | n | n
O=C(NCc1cccnc1)c1ccc(S(=O)(=O)N2CCOCC2)cc1 | n | n | n | n | n
CC(C)c1c(C(=O)N/N=C/c2cccc(OCc3ccc(F)cc3)c2)nnn1-c1nonc1N | 16.4µM | n | u | n | -83.2
COc1ccc(NC(=O)Nc2cccc([N+](=O)[O-])c2)cc1Cl | 9.2µM | n | 18µM | n | -84
Nc1cc(N)nc(SCC(=O)Nc2ccc3c(c2)OCO3)n1 | n | n | n | n | n
O=C(O)CSCc1cnn(-c2ccccc2)c1-n1cccc1 | n | n | n | n | n
NNc1nc(-c2ccccc2)nc2sc3c(c12)CCCC3 | 20.6µM | n | u | n | n
COc1ccc(C2c3ccc4ccccc4c3Oc3ncn(CCO)c(=N)c32)cc1OC (configuration not stated) | 21µM | n | 23µM | n | u
CCc1nc(SCC(N)=O)c2c(=O)n(C)c(=O)n(C)c2n1 | n | n | n | n | n
CCn1c(SCC(=O)NC2CCCCC2)nnc1-c1cc2cccc(OC)c2o1 | 23µM | n | u | n | n
C/C(=N\NC(=O)COc1ccc(C#N)cc1)c1ccccc1OC(F)F | u | n | n | n | n
Cc1ccccc1OCCNC(=S)Nc1ccccc1 | 14.6µM | n | 29.1µM | n | n
O=C(N/N=C(\c1ccccc1)c1ccccn1)c1cccc([N+](=O)[O-])c1 | 1µM | u | 1.2µM | u | n

Compound activity (PubChem BioAssay)
